Activity calls are given as the source filed them.

For experiment [1], the system named is Plasmodium falciparum Sir2 (PF13_0152, Sir2A). In words: pfSir2 binders on small-molecule microarrays, primary screen, biochemical, small-molecule microarray, 635 nm fluorescence (AID 1098).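 Also: score merges spot fluorescence intensity with its signal-to-noise ratio.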 To be noted: small-molecule microarray binding, fluorescence 635 nm; higher = more signal.
A short description of experiment [2]: small-molecule microarray binders of probe aDKK1, primary screen, biochemical, biotinylated probe, 635/667 nm fluorescence (AID 1099).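 Also: score merges 667nm spot fluorescence with signal to noise across triplicate slides.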 The settings on record: higher = more signal.
Experiment [3] is described as follows: small-molecule microarray binders of probe aCHRDL2, primary screen, biochemical, biotinylated probe, 635/667 nm fluorescence (AID 1100). To be noted: higher = more signal.
Experiment [4] is described as follows: splicing luciferase reporter signal modulators, primary screen, spliceosome inhibition project, cell-based, HEK293, splice +/- reporter (AID 1101).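 Also: HEK293 cells carrying a splicing-competent luciferase reporter gene; test concentration not given here.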 To be noted: luminescence, 24 h, higher = more signal, called active from +8 up or from −8 down.
Experiment [5] addresses Fibroblast growth factor 10 (Homo sapiens) (UniProt O15520). Nature of the experiment: FGF10 binders on small-molecule microarrays, primary screen, biochemical, small-molecule microarray, 635 nm fluorescence (AID 1102). To be noted: FGF10 binding, fluorescence 635 nm, higher = more signal.
Experiment [6] concerns glycogen synthase kinase-3 (GSK3A per assay name; protocol says GSK3B). In words: GSK3 binders on small-molecule microarrays, primary screen, biochemical, small-molecule microarray, 635 nm fluorescence, GSK3A (AID 1103). Also: the record names both GSK3A and GSK3B. The settings on record: small-molecule microarray binding, fluorescence 635 nm; higher = more signal.
Experiment [7] deals with Epidermal growth factor receptor (Homo sapiens) (UniProt P00533). Nature of the experiment: EGFR binders on small-molecule microarrays, primary screen, biochemical, small-molecule microarray, 635 nm fluorescence (AID 1104).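 Also: score merges 667 nm emission intensity with spot signal to noise over triplicate slides.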 The settings on record: EGFR binding, higher = more signal.
Chain of Epidermal growth factor receptor (Homo sapiens) (P00533 whole entry, looked up): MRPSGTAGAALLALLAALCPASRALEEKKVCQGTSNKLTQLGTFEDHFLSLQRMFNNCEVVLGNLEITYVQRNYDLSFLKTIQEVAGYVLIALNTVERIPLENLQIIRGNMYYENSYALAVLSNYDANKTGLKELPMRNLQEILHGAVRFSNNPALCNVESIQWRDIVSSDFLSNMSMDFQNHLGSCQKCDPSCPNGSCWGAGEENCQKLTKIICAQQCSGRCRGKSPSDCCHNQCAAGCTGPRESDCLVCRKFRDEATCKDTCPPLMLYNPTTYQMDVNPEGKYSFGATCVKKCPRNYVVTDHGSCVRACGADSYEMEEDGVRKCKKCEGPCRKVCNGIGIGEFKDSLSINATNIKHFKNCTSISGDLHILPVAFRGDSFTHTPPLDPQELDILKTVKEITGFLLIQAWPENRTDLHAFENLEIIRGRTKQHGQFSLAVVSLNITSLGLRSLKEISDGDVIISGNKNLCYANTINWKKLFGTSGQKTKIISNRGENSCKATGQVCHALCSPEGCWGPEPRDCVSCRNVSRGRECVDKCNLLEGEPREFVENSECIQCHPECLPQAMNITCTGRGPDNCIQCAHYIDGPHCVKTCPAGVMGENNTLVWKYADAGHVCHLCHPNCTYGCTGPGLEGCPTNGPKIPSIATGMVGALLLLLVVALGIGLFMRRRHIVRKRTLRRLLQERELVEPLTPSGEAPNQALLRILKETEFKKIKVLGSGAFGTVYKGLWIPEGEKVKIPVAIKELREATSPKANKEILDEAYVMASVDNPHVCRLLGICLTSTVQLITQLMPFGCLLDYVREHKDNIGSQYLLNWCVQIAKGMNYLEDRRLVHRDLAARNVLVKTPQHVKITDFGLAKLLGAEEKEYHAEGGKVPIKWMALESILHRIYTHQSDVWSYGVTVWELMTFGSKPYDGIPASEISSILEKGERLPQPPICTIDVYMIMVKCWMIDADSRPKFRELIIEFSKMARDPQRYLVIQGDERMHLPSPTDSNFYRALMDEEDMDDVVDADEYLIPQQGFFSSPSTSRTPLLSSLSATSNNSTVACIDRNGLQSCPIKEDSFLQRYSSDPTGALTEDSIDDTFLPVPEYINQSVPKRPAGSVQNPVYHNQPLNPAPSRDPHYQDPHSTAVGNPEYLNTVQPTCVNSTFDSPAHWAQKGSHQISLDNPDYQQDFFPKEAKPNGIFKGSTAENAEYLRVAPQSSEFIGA
Experiment [8] has as its target Follistatin-related protein 3 (Homo sapiens) (UniProt O95633). In words: FSTL3 binders on small-molecule microarrays, primary screen, biochemical, small-molecule microarray, 635 nm fluorescence (AID 1105).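 Also: score merges emission near 667 nm and signal to noise per printed spot across three slides.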 The settings on record: FSTL3 binding, higher = more signal.
The target in experiment [9] is Dickkopf-related protein 1 (Homo sapiens) (UniProt O94907). Nature of the experiment: DKK1 binders on small-molecule microarrays, primary screen, biochemical, small-molecule microarray, 635 nm fluorescence scan (AID 1106).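 Also: score merges emission near 667 nm with signal to noise over three replicate slides.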 The settings on record: DKK1 binding, higher = more signal.
Chain of Dickkopf-related protein 1 (Homo sapiens) (O94907 whole entry, looked up): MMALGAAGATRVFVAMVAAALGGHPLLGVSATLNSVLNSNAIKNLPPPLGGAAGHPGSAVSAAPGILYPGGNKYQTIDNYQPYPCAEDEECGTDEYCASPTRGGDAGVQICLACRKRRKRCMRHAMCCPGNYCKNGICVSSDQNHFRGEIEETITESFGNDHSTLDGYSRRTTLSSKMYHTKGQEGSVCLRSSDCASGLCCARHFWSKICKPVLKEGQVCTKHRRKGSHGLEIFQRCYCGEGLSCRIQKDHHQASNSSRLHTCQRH
Experiment [10] concerns Inhibin beta A chain (activin A). Nature of the experiment: INHBA (activin A) binders on microarrays, primary screen, biochemical, small-molecule microarray, 635 nm fluorescence scan (AID 1107).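 Also: mouse activin A protein probed at 4.33 µg/mL on printed slides; score merges bound-protein fluorescence near 667 nm with spot signal-to-noise.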 To be noted: small-molecule microarray binding, higher = more signal.
Experiment [11] relates to Human papillomavirus type 1a protein E7 (residues 44-93). Nature of the experiment: HPV1a E7 fragment binders on microarrays, primary screen, biochemical, small-molecule microarray, residues 44-93, 635 nm fluorescence (AID 1108).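 Also: E7 fragment applied at 1 µg/mL in TBST for 1 h at 4 C; score combines spot fluorescence with its signal to noise ratio.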 The settings on record: small-molecule microarray binding, fluorescence 635 nm; higher = more signal.
Experiment [12] in a line: modulators of HCV replicon luciferase signal, primary screen, HCV replication inhibitor project, Huh7 cells, luciferase reporter (AID 1109).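 Also: huh7 hepatoma cells harbouring a luciferase neomycin HCV replicon reporter; luciferase luminescence as measure of HCV replicon replication; test concentration not given here.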 The settings on record: 48 h, higher = more signal.
The target in experiment [13] is Left-right determination factor 2 (Homo sapiens) (UniProt O00292). In words: LEFTY2 binders on small-molecule microarrays, primary screen, biochemical, small-molecule microarray, 635 nm fluorescence scan (AID 1110). The settings on record: LEFTY2 binding, higher = more signal.
Chain of Left-right determination factor 2 (Homo sapiens) (O00292 whole entry, looked up): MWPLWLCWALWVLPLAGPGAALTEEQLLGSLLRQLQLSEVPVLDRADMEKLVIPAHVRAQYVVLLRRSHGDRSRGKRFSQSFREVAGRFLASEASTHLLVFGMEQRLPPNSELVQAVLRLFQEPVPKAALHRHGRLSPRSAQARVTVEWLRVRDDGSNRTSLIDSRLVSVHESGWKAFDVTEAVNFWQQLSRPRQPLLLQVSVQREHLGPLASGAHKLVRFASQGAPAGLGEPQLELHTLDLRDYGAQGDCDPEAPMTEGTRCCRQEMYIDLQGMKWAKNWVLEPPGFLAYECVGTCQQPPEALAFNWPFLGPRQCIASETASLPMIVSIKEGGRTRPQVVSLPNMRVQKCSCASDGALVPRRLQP
Experiment [14] addresses Calmodulin-1 (Homo sapiens) (UniProt P0DP23). In words: CALM1 binders on microarrays, EGTA buffer, profiling panel, biochemical, small-molecule microarray, Cy5-labelled CALM1 (AID 1111).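 Also: labelled calmodulin applied in Tris saline Tween buffer holding calcium plus EGTA and DTT.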 To be noted: Cy5-CALM1 binding fluorescence, higher = more signal.
For experiment [15] the target is unchanged. In words: calcium-bound CALM1 binders on microarrays, profiling panel, artefact control for SMM control-protein annotation, biochemical, small-molecule microarray, Cy5-labelled CALM1, plus calcium (AID 1112).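 Also: score merges spot fluorescence with signal to noise from triplicate slides.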 The settings on record: Cy5-CALM1 binding fluorescence, higher = more signal.
Experiment [16] in a line: small-molecule microarray binders of probe aWnt5a, primary screen, biochemical, biotinylated probe, 635/667 nm fluorescence (AID 1113).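 Also: score merges 667 nm fluorescence intensity with signal-to-noise per printed feature.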 The settings on record: higher = more signal.
Experiment [17] in a line: small-molecule microarray binders of probe aShh, primary screen, biochemical, biotinylated probe, 635/667 nm fluorescence (AID 1114).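 Also: probe is biotin-labelled aShh protein from a stem cell growth factor screen; measures binding of labelled protein to compounds printed on the slide; score merges feature fluorescence at 667 nm with signal-to-noise.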 The settings on record: higher = more signal.
Experiment [18] in a line: small-molecule microarray binders of probe aNog, primary screen, biochemical, biotinylated probe, 635/667 nm fluorescence (AID 1115).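 Also: probe is biotinylated aNog protein used at 0.15 µg/mL for 1 h at 4 C; z-score combines 667 nm fluorescence of each spot with its signal to noise.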 To be noted: higher = more signal.
The target in experiment [19] is Torsin-1A-interacting protein 1 (Homo sapiens) (UniProt Q5JTV8). Nature of the experiment: LAP1 binders from COS7 cell lysate, primary screen, small-molecule microarray, 635/667 nm fluorescence (AID 1116). The settings on record: COS7-hLAP1 lysate binding, 635 nm fluorescence, higher = more signal.
Chain of Torsin-1A-interacting protein 1 (Homo sapiens) (Q5JTV8 whole entry, looked up): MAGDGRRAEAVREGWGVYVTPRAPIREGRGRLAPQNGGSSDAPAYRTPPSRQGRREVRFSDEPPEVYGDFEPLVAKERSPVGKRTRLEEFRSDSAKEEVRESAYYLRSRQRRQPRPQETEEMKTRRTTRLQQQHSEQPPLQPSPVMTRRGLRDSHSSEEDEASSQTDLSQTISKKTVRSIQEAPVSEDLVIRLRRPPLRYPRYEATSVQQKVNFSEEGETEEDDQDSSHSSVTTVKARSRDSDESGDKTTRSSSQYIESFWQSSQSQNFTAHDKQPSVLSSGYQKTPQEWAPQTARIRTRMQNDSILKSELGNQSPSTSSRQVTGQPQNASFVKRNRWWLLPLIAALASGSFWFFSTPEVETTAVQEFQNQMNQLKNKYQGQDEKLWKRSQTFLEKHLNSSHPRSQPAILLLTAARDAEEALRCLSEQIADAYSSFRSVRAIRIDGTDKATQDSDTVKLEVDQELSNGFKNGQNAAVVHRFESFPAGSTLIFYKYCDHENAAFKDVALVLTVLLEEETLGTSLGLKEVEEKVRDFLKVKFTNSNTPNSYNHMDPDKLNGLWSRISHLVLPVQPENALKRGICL
Experiment [20] concerns the target Alpha-bungarotoxin (Bungarus multicinctus) (UniProt P60615). In words: alpha-bungarotoxin binders on microarray, profiling panel, artefact control for SMM control protein annotation, biochemical, small-molecule microarray, Alexa647 label, 635/667 nm fluorescence (AID 1117). The settings on record: alpha-BTX-A647 binding fluorescence, higher = more signal.

Chain of Alpha-bungarotoxin (Bungarus multicinctus) (P60615 whole entry, looked up): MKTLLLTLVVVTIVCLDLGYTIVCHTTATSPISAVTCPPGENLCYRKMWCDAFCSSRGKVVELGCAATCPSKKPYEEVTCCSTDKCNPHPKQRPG
Chain of Follistatin-related protein 3 (Homo sapiens) (O95633 whole entry, looked up): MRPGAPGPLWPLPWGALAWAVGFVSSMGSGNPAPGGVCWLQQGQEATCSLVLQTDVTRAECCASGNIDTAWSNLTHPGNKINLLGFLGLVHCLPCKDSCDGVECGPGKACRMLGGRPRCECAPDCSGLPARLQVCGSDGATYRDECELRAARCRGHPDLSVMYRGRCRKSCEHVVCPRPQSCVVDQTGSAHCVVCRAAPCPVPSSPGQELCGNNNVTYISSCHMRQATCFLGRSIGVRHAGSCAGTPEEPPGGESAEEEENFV
Chain of Fibroblast growth factor 10 (Homo sapiens) (O15520 whole entry, looked up): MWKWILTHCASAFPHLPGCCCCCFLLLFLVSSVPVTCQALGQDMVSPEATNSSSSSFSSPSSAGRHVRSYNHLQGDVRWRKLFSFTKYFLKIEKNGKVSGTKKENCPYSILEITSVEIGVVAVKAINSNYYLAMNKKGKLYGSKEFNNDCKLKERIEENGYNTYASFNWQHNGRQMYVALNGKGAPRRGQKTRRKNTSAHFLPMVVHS

As to `C=CCNC(=O)[C@H]1[C@@H]2C(=O)O[C@@H](c3ccccc3)[C@@H](c3ccccc3)N2[C@@H](c2ccc(OCCO)cc2)[C@]12C(=O)N(C(=O)OCCOC)c1ccc(C#CCC(C(=O)OC)C(=O)OC)cc12`, the composite z-score in [1] was 1.4; in [2] it was 0.713; in experiment [3] it was 0.997; in [5], 1.44; in [6] it was 1.16; in experiment [7], 0.524. The composite z-score is 1.08 in experiment [8]; 0.5 in experiment [9]; 0.768 in [10]; 1.41 in experiment [11]; 0.158 in experiment [13]; 1.58 in experiment [14]. The composite z-score in experiment [15] stood at 0.81; in experiment [16] it was 0.291; in experiment [17], 2.08; in experiment [18] it was 1.42; in experiment [19], 2.68; in [20], 1.63. The results for the z-score in experiment [4] and in [12] were 0.345 (inactive) and -1.54, respectively.
Regarding `C=CC[C@]1(C(=O)NCC(O)CO)N=C(c2ccc(OCCCO)cc2)O[C@H]1c1ccccc1CN=[N+]=[N-]` (stereo not given in full), the composite z-score in experiment [1] was -0.285; in experiment [2] it was 0.783; in [3], 1.18; in experiment [5] it was 0.722; in experiment [6], 0.7; in experiment [7], -2.08. The composite z-score in experiment [8] is -1.17; in experiment [9] it was -0.471; in experiment [10], 0.274; in experiment [11], 0.551; in experiment [13], -0.696; in [14], 1.34. For the same molecule, the composite z-score in experiment [15] is 0.262; in [16], 0.0181; in [17], -0.0146; in [18], -0.516; in experiment [19] it was 3.34; in experiment [20], 0.138. In addition, the z-score in [4] was 0.704 (inactive); in [12] it was -1.06.
Turning to `COC(=O)[C@@]1(Cc2ccc(F)cc2)[C@H]2c3cc(C(=O)N4CCCC4)n(C[C@H](O)CO)c3C[C@H]2CN1C(=O)c1ccccc1`, the composite z-score in experiment [1] was 0.543; in experiment [2], 1.48; in experiment [3] it was 0.609; in experiment [5] it was 0.0396; in experiment [6] it was 0.094; in experiment [7], -0.0057. In addition, the composite z-score is 0.111 in experiment [8]; 0.145 in experiment [9]; 0.549 in experiment [10]; 0.0716 in [11]; -0.358 in experiment [13]; 2.69 in experiment [14]. The composite z-score is 1.27 in experiment [15]; 0.429 in experiment [16]; 1.41 in experiment [17]; 2.28 in [18]; 2.35 in experiment [19]; 0.185 in experiment [20]. The values for the z-score in [4] and in experiment [12] were 0.749 (inactive) and -0.948, respectively.
As to `CCOC(=O)C1=CCC(c2cccn2C(=O)OC(C)(C)C)N(S(=O)(=O)c2ccc(C)cc2)C1` (stereo not given), the composite z-score came out at 1.45 in experiment [1]; 0.484 in experiment [2]; 0.574 in [3]; 0.404 in experiment [5]; 1.3 in experiment [6]; 0.698 in experiment [7]. The composite z-score in experiment [8] is 0.922; in experiment [9], 0.0815; in experiment [10], 1.46; in [11] it was 0.18; in experiment [13], 0.379; in experiment [14] it was 0.864. Further, the composite z-score in experiment [15] is 0.439; in experiment [16] it was -0.104; in experiment [17], 0.428; in experiment [18], 1.21; in [19], 1.52; in [20], 2.21. Further, the z-score in experiment [4] was -0.799 (inactive); in experiment [12] it was -3.94.
Turning to `COC(=O)[C@@]1(Cc2ccc(OC)cc2)[C@@H]2[C@@H](CC(=O)[C@H]2CC(=O)C(=O)N(C)C)CN1C(=O)c1ccccc1`, the composite z-score was found to be 0.625 in experiment [1]; 1.64 in [2]; 1.49 in experiment [3]; 1.27 in experiment [5]; 1.18 in [6]; 0.638 in experiment [7]. Further, the composite z-score in experiment [8] was 1.17; in [9] it was -0.458; in experiment [10], 0.18; in experiment [11], 1.42; in [13] it was 0.243; in [14], 2.66. Besides, the composite z-score in experiment [15] amounted to 1.51; in [16], 0.346; in experiment [17] it was 2.46; in experiment [18] it was 0.899; in experiment [19] it was 1.51; in experiment [20] it was 1.67. The z-score is -1.53 (inactive) in [4] and -2.35 in experiment [12].
With `C=CC[C@H](O)c1ccc(O)c(F)c1`, the composite z-score was 0.399 in experiment [1]; -0.727 in experiment [2]; 0.328 in experiment [3]; -0.809 in [5]; -1.13 in experiment [6]; -1.23 in experiment [7]. Moreover, the composite z-score in experiment [8] is -0.418; in [9], -1.97; in [10], -2.89; in experiment [11], -2.12; in experiment [13], -1.13; in [14] it was -0.829. The composite z-score was -0.589 in experiment [15]; -0.229 in experiment [16]; -0.138 in [17]; -0.537 in experiment [18]; -0.992 in experiment [19]; -0.328 in experiment [20]. The z-score is -0.339 (inactive) in [4] and -1.74 in [12].

The record behind these values is PubChem BioAssay.
